The whole screen tested about 420,000 compounds, of which about 64,000 (15%) were called active. Not shown: some 27% with an inconclusive outcome. Calls come from the whole dose curve; as a rule, active = well fitted inhibition curve with a large enough effect; inconclusive = small, poorly fitted or top-dose-only effect; inactive = flat fitted curve, though single readings scatter. The list is a sample of the results. A call without a number means that no potency is given here.
Potency is the fitted concentration of half-maximal effect.

The nature of this assay: qHTS for Inhibitors of human tyrosyl-DNA phosphodiesterase 1 (TDP1): qHTS in cells in absence of CPT. Note: nearly all actives have a fitted effect of over 55% in size. To be noted: DT40 Tdp1-/- hTDP1 cells, no CPT, ATP luminescence, 48 h; activity change, negative = growth inhibition: at 46.2 µM (top of the series). In outline:
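Compound effects on proliferation are scored in DT40 Tdp1-/-;hTDP1 cells in the absence of CPT. ATP levels (CellTiter-Glo luminescence) are recorded after a ≥48 hr, 37 °C incubation.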
As to `CN1CCN(NC(=O)c2ccc(S(=O)(=O)N3CCCCCC3)cc2)CC1`, the Potency result is “inactive”.

Regarding `CS(=O)(=O)N1CCCCC1c1cc(C(=O)NCc2ccccc2)no1` (stereo not given), the Potency result is “inactive”. For `NC(=O)Cn1c(=O)oc2ccccc21` the value was “inactive”. For `COc1ccc(NC(=O)C2=CC(c3ccc(OC)c(OC)c3)=NS(=O)(=O)N2C)cc1` the value was 23.1 µM (active). The same measure for `O=C(NCc1ccccc1)[C@@H]1CSC2c3ccccc3C(=O)N21` (stereo not given in full): “inactive”; for `CCOc1ccc(C(=O)NC2CCN(CC(=O)NCc3cccs3)CC2)cc1`: “inactive”.

In the case of `Brc1ccc(-c2nn[nH]n2)cc1`, the Potency entry is “inactive”. For `Cc1cccc2cc3c(N)c(C(=O)N4CCCc5ccccc54)sc3nc12` the value was 2.59 µM (active); for `O=C(COc1cccnc1[N+](=O)[O-])Nc1ccc(Cl)cc1F`, “inactive”; for `CCOC(=O)C1(CCOC)CCN(Cc2cc3ccccc3s2)CC1`, 16.4 µM (active). The same measure for `COc1ccc(NC(=S)N2CCCC(CO)C2)c(OC)c1` (stereo not given): “inactive”; for `CC1CCCN(c2csc3ccc(F)cc3c2=O)C1` (stereo not given): “inactive”.

As to `CCc1ccc(NC(=O)CN2C(=O)CCSc3ccc(S(=O)(=O)N4CCCC4)cc32)cc1`, the Potency result is “inactive”. The same measure for `CC(C)NC(=O)c1ccc(Sc2ccccc2)c([N+](=O)[O-])c1`: “inactive”. The same measure for `CN(C(=O)CSc1nc2ccccc2n1Cc1ccccc1C#N)c1ccccc1`: 18.4 µM (active); for `Cc1ccc(S(=O)(=O)CCC(=O)OCC(=O)NCCc2ccc(S(N)(=O)=O)cc2)cc1`: “inactive”. For `CCC1=Nc2cc(C(=O)NCCCOC(C)C)ccc2Sc2ccc(C)cc21` the value was 0.517 µM (active). In the case of `COC(=O)c1cccc(-n2[nH]nnc2=S)c1`, the Potency result was “inactive”. The same measure for `CCOC(=O)c1cccc(NC(=O)C(Cc2ccccc2)NS(=O)(=O)c2cccc3nsnc23)c1` (stereo not given): 23.1 µM (active); for `S=C(Nc1ccc(Br)cc1Cl)N1CCC2(CC1)OCCO2`: “inactive”. The same measure for `Cc1ccc(CN2CCN(c3ccccc3Cl)CC2)o1`: “inactive”; for `Cc1ccc(NC(=O)Cn2nc(C)c3ccccc3c2=O)c(C)c1`: “inactive”. The same measure for `O=C(Nc1ccc(F)cc1)C(=O)c1cn(CC(=O)N2CCOCC2)c2ccccc12`: “inactive”. For the molecule `CCn1cc(-c2cc(C(=O)O)on2)c(C)n1`, the Potency entry was “inactive”. The same measure for `CC(C(=O)O)n1cnc2sc3c(c2c1=O)CCCC3` (stereo not given): “inactive”; for `Cc1cccc(CS(=O)(=O)c2ncc(Cl)c(C(=O)Nc3ccc(F)cc3)n2)c1`: 1.84 µM (active).

Consider `COCCCNC(=O)CN1C(=O)CSc2ccc(S(=O)(=O)N3CCOCC3)cc21`, for which the Potency entry is “inactive”. As for `O=[N+]([O-])/C(N=Nc1ccccc1)=N\Nc1ccccc1`, the Potency result was “inactive”. The same measure for `N/C(=N\OC(=O)CCc1ccccc1)c1cccnc1`: “inactive”; for `Cc1cc(C)cc(OCC(=O)Nc2cc(NC(=O)COc3cc(C)cc(C)c3)cc(C(=O)O)c2)c1`: “inactive”.

(Values after PubChem BioAssay AID686978 (National Center for Advancing Translational Sciences (NCATS), 2013).)
